Most compounds without a hit are left out; they make up all but 1.8% or so of the library.
ABCB6 inh 2 = blocks the human ABCB6 transporter; Q9NP58; K562-ABCB6 porphyrin accumulation, flow cytometry, 1 h; hits give low values; fluorescence ratio to DMSO, % at 10 µM; 360,000 tested, 0.19% active; AID 602162;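 active = fluorescence ratio to DMSO below 75%, the collection mean minus 3 SD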;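 note: signal is porphyrin accumulated inside mitochondria; lower ratio means ABCB6 inhibition with less porphyrin fluorescence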
Target sequence (Q9NP58 whole entry, looked up): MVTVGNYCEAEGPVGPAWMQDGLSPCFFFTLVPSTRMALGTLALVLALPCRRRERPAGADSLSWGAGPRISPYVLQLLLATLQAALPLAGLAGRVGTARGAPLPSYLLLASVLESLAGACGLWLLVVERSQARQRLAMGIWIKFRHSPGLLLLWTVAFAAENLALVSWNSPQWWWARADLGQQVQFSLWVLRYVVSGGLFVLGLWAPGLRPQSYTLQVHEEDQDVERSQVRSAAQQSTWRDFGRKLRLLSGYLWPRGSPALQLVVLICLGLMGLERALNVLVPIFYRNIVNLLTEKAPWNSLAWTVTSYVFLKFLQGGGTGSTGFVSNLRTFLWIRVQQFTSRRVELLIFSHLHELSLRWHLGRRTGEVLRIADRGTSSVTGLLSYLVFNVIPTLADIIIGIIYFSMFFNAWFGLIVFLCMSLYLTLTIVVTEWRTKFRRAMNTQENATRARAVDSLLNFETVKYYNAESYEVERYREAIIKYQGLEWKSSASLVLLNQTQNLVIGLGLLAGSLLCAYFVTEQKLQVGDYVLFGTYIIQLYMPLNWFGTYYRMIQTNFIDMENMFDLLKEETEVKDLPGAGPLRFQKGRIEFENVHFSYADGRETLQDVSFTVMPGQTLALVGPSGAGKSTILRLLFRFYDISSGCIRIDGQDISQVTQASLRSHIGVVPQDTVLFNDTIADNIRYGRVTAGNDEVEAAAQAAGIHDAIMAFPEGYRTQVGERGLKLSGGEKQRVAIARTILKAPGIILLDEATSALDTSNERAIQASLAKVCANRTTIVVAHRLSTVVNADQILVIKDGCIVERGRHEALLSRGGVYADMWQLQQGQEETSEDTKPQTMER
Myeloid diff 2 = promotes myeloid progenitor differentiation | ER-HoxA9 myeloid progenitors, lysozyme-GFP differentiation, flow cytometry | calls only at 10 µM | 360,000 tested, 1% active | AID 624256;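 active = normalized GFP-positive differentiation at or above the plate's own cutoff, the solvent-only control mean plus 3 SD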;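 note: cells exposed to compound for four days before flow analysis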
Exocytosis inh = lytic granule exocytosis inhibition | AID 651702 | TALL-104 LAMP-1 surface exposure, flow cytometry; cells stimulated with thapsigargin and PMA | inhibition, % at 10 µM | 360,000 tested, 0.66% active;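 active = inhibition above about 55%, limit read from the data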
ABCB6 blocker 1 = human ABCB6 transporter inhibition. shares compounds with ABCB6 inh 2. K562-ABCB6 porphyrin accumulation, flow cytometry, 1 h; hits give low values. ratio response (% of DMSO), % at 10 µM. 700 tested, under 10 active. AID 602430;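 active = repeat-averaged ratio response below 75% of DMSO, the collection mean minus 3 SD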;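 note: median porphyrin fluorescence at 575 nm with 488 nm excitation from mitochondria; lower ratio means less porphyrin signal so ABCB6 inhibition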
Numbers stand for hits; – = inactive; ? = inconclusive; · = no result given.

SMILES | ABCB6 inh 2 | Myeloid diff 2 | Exocytosis inh | ABCB6 blocker 1
O=C(CSc1nc(=O)n(CCCN2CCOCC2)c2c1CCCC2)Nc1cccc(Cl)c1 | – | – | – | ·
CN1CCc2c(sc(NC(=O)c3ccc(S(=O)(=O)N4CCCC4)cc3)c2C(N)=O)C1 | – | – | – | ·
O=C(/C=C/[C@H]1O[C@@H](n2ccc(=O)[nH]c2=O)[C@H](O)[C@@H]1O)NCc1cccs1 | – | – | – | ·
Cc1ccc(-c2nn(-c3ccccc3)cc2CC(=S)N2CCOCC2)cc1 | – | – | – | ·
CN(C)S(=O)(=O)c1cccc(NC(=O)c2cccc(NS(=O)(=O)c3ccccc3)c2)c1 | – | – | – | ·
COc1ccccc1CNS(=O)(=O)c1cc(C)ccc1OC | – | – | – | ·
CC1(C(=O)Nc2cccnc2)Cc2c(-c3cccc(C(F)(F)F)c3)ccnc2O1 (centres undefined) | – | – | – | –
Cc1ccc(Cl)c(OCCN2CCc3ccccc3C2)c1 | – | – | – | ·
CN(C)S(=O)(=O)c1cccc(NC(=O)COC(=O)CCSc2ccc(Cl)cc2)c1 | 71 | – | – | –
O=C(Nc1ccc(S(=O)(=O)Nc2nccs2)cc1)c1nn(-c2ccccc2)ccc1=O | – | – | – | ·
O=C(COC(=O)CSc1ccc2ccccc2c1)NCc1ccc2c(c1)OCO2 | 65 | – | – | –
FC(F)(F)c1cc(-c2cccs2)nc2cc(-c3cccs3)nn12 | – | – | – | ·
COc1ccc(CNC(=O)CSc2nnc(C)s2)cc1 | 74 | – | – | –
N#CC1=C(N)SC(N)=C(C#N)C1Cc1ccccc1 | – | – | – | ·
C=CCn1c(O)c(C=Nc2ccccc2)sc1=S | – | – | – | ·
Cc1cc(C)nc(NC(=NCCc2c[nH]c3ccccc23)NC(=O)Nc2ccccc2)n1 | – | – | – | ·
COc1ccc(C(=O)C2CCN(CC(=O)Nc3ccc(C)cc3)CC2)cc1 | – | – | – | ·
CCC(C)C(NC(=O)OC(C)(C)C)C(=O)NC(C(=O)NC(C)C(N)=O)C(C)C (centres undefined) | – | – | – | ·
CC(=O)c1cccc(NC(=O)C2(C)Cc3c(-c4cccc(C(F)(F)F)c4)ccnc3O2)c1 (centres undefined) | – | – | – | –
COC(=O)[C@@H](NC(=O)Nc1ccc(S(N)(=O)=O)cc1)C(C)C | 71 | – | – | –
Cn1c(=O)c2c(ncn2CC(=O)NC(C)(C)C)n(C)c1=O | 74 | – | – | –
O=C(CCc1ccc(S(=O)(=O)N2CCOCC2)cc1)Oc1ccccc1 | 62 | – | – | –
COCCN(C(=S)Nc1ccc(Cl)cc1OC)C1CCN(C(C)=O)CC1 | – | – | – | ·
CCOC(=O)/C(C#N)=C/c1c(N2CCN(c3ccccc3)CC2)nc2ccccn2c1=O | – | – | – | ·
C[C@H](CO)N1C[C@H](C)[C@@H](CN(C)Cc2ccc(-c3ccccc3)cc2)OCc2cnnn2CCCC1=O | – | – | – | ·
SMILES | ABCB6 inh 2 | Myeloid diff 2 | Exocytosis inh | ABCB6 blocker 1
CC(C)NCc1nnc(-c2ccc(Cl)cc2)o1 | 71 | – | – | –
COc1ccc(OC)c2sc(N(CCCN(C)C)C(=O)CCS(=O)(=O)c3ccccc3)nc12 | – | ? | – | ·
CCCS(=O)(=O)N1CCN(S(=O)(=O)c2ccccc2)CC1 | – | – | – | ·
CCOC(CN=c1nc(N(C)C)ss1)OCC | – | · | – | ·
O=C(O)C(CCc1ccccc1)(Cc1ccccc1)C(=O)O | – | – | – | ·
CCc1ccc(-c2nc(SCC(=O)N(CCOC)c3c(N)n(Cc4ccccc4)c(=O)[nH]c3=O)n[nH]2)cc1 | – | – | – | ·
O=C(NCc1ccccc1)C1c2ccccc2OCC(=O)N1Cc1cccnc1 (centres undefined) | – | – | – | ·
CC(Oc1ccc(Br)cc1)C(=O)Nc1nnc(C2CC2)s1 (centres undefined) | – | – | – | ·
COc1ccc2c(c1)[n+](=O)c(C(C)=O)c(C)n2[O-] | – | – | – | ·
CC1(C(=O)Nc2cccnc2)Cc2c(-c3ccc4c(c3)OCO4)ccnc2O1 (centres undefined) | – | – | – | –
Cc1cc(N/N=C/c2cccc(Cl)c2)nc(NCc2ccccc2)n1 | – | – | – | ·
N#CCCN/N=C(\Cc1nc2ccccc2[nH]1)c1ccccc1 | 61 | – | – | –
C=CCn1c(C)cc(-c2csc(N)n2)c1C | – | – | – | ·
CCOc1ccc(C(=O)NCC(C)C)cc1 | 74 | – | – | –
COc1ccc(/C=C/c2nc3ccccc3c(=O)o2)cc1 | – | – | – | ·
O=C(Nc1ccc(Nc2ccccc2)cc1)Nc1ccccc1Cl | 10 | – | – | –
COc1cc(C(C[N+](=O)[O-])c2c(C)[nH]c3ccccc23)cc(OC)c1OC (centres undefined) | 74 | – | – | –
CN(C)CCNc1ncnc2oc(-c3ccccc3)c(-c3ccccc3)c12 | – | – | – | ·
Cc1ccc(Cn2c(CCNc3nc(-c4ccc(Cl)c([N+](=O)[O-])c4)cs3)nc3cc(C(=O)NCCCO)ccc32)cc1 | – | – | – | ·
O=C(C1CCN(S(=O)(=O)c2c(Cl)cccc2Cl)CC1)N1CCCCCCC1 | 72 | – | – | –
Cc1cccc(C)c1NC(=O)C(CCc1ccccc1)N1CCC(c2ccccc2)CC1 (centres undefined) | · | – | – | ·
CC(=O)N1CCOc2ccc(S(=O)(=O)N(C)c3ccc(C)cc3)cc21 | – | – | – | ·
COc1cc(S(=O)(=O)n2ccc(C)n2)ccc1Cl | – | – | – | ·
Cc1ccc2nc(Cl)c(C3CC(c4ccco4)=NN3C(=O)CCCC(=O)O)cc2c1 (centres undefined) | – | – | – | ·
CS(=O)(=O)Nc1ccccc1-c1cccc2nccn12 | 68 | – | – | –
SMILES | ABCB6 inh 2 | Myeloid diff 2 | Exocytosis inh | ABCB6 blocker 1
CC(=O)Nc1sc(N/N=C/c2ccc(C)cc2)nc1-c1ccc(C)cc1 | – | – | – | ·
O=C(NC1CC1)c1cccc2c1C(=O)c1ccc(N3CCC(Cc4ccccc4)CC3)cc1S2(=O)=O | – | – | – | ·
COc1ccccc1C(=O)Nc1ccnn1C1CCN(C(=O)c2ccoc2)CC1 | 74 | – | – | –
CS(=O)(=O)N1CCC(C(=O)Nc2cc(Cl)ccc2Cl)CC1 | – | – | – | ·
CC(C)(C)c1cc(CNC(=O)C2CCC(=O)N(Cc3ccccc3F)C2)[nH]n1 (centres undefined) | – | – | – | ·
COc1ccc(OC)c2[nH]c(C(=O)N/N=C/c3ccccc3O)cc12 | – | · | – | ·
COc1ccc(OC)c(NC(=O)C2(C)CCN2Cc2cccc(OC)c2OC)c1 (centres undefined) | 71 | – | – | –
O=C(O)CCc1ccc(S(=O)(=O)N2CCOCC2)cc1 | – | – | – | ·
COc1ccc(S(=O)(=O)N(Cc2nc3ccccc3c(=O)[nH]2)C2CCCC2)cc1 | 68 | – | – | –
CCCn1c(SCC(=O)Nc2ccc(C(=O)Nc3ccccc3OC)cc2)n[nH]c1=O | 68 | – | – | –
CCN(CC)C(=O)[C@H]1CC(CC(=O)NC(C)(C)C)C(=O)N2CCc3c([nH]c4ccccc34)[C@]12C (some centres undefined) | – | – | – | ·
Cc1ccccc1OCCNC(=O)CSc1ccc(C(F)(F)F)cc1[N+](=O)[O-] | 70 | – | – | –
Cc1ccc(NC(=O)C2CCCN2C(=O)c2cccs2)c(C)c1 (centres undefined) | – | – | – | ·
